For 25 compounds, growth rescue results are on record in PubChem BioAssay AID504582 (Broad Institute, 2011).

Out of some 340,000 compounds screened, about 2,300 (0.68%) were called active. This excerpt belongs to a sample that is enriched for actives. Values without a mark were called inactive. Cut-off read from the data, not from the text of the source: active = growth rescue above about 28% (passing the limit was not always enough); inconclusive = no clear call, values can overlap the other calls.

This assay is described as follows: rescue of yeast from PfHsp40 toxicity, primary screen, S. cerevisiae, ATP luminescence (AID 504582).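 Note: yeast W303a lacking pdr1 and pdr3 grown in galactose medium; growth measured after three days at 30 °C.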 To be noted: S. cerevisiae expressing PfHsp40, growth rescue, at 12.5 µM, hits give high values.
For `COc1ccc(C(=O)NC2CC2)cc1OC1CCN(Cc2cnn(C)c2)CC1`, the growth rescue is -0.458%. Then `COc1ccc2c(c1)c1ncn(Cc3ccccn3)c(=O)c1n2C`, with -0.652%. Then `CCCCC(=O)NC(c1ccc(OC)c(OC)c1)c1ccc2cccnc2c1O` (stereo not given), with 222% (active).

Take `Cc1c(NS(=O)(=O)c2cc(C(=O)NCCc3ccc(F)cc3)cc(Cl)c2Cl)c(=O)n(-c2ccccc2)n1C`: the growth rescue was -0.709%. Next, `CCCCC(C(=O)NC(C)(C)C)N(Cc1ccccc1)C(=O)c1snc(C(N)=O)c1N` (stereo not given): 59.5% (active); `O=C(CCc1nc2sc3c(c2c(=O)[nH]1)CCCC3)NCC(=O)Nc1ccccc1Br`: -1.97%. Consider `O=C(COc1ccccc1[N+](=O)[O-])N/N=C/c1ccc[nH]1`, for which the growth rescue was -1%.

For the compound `CC1(C(=O)O)CCC(C(=O)Nc2ccc(Cl)c(Cl)c2)C1(C)C` (stereo not given), the growth rescue is -0.486%.

On to `COc1ccc(N2CCN(C(=O)CNC(=O)c3ccc(Br)o3)CC2)cc1`, for which the growth rescue is 0.176%. For `CCCC1OC23CCCCC2C(C#N)(C#N)C1(C#N)C(=N)O3` (stereo not given), the growth rescue is -1.17%. As to `CC1=CC(C)(C)N(C(=O)CSc2nnc(-c3ccccc3)o2)c2ccc(C)cc21`, the growth rescue is 81.1% (active). Turning to `CC12CCC(=O)N1C(C(=O)NCCN1C(=O)S/C(=C\c3ccccc3F)C1=O)CS2` (stereo not given), the growth rescue is -1.34%. Next, `CSCc1cc(N2CCOCC2)nc(SCc2ccc(Cl)cc2Cl)n1`: 21.9%; `O=C(NCCCN1CCOCC1)c1cc(-c2ccc(Cl)cc2)on1`: 0.597%. On to `CSc1ncccc1C(=O)NCc1ccccc1Cl`, for which the growth rescue was 1.68%. Next, `COc1ccc(-c2cc(C(=O)NCCCN3CCOCC3)no2)cc1`: 0.263%. Next, `CN(C)CCCn1c(SCCN2C(=O)c3ccccc3C2=O)nc2ccccc2c1=O`: -0.077%; `COc1cc(C(=O)NC2CCN(C)CC2)ccc1Nc1ncc2c(n1)N(C1CCC(O)CC1)CCC(=O)N2C` (stereo not given): 44.4% (active); `Cc1cc(C(=O)NCCc2ccc(Cl)cc2)c(C)o1`: 52.1% (active). Then `Cc1ccc(-c2nn(-c3ccccc3)cc2C(=O)NC2CCC(O)CC2)cc1` (stereo not given), with -0.972%; and `COc1ccc(NC(=O)CSc2nc3ccccc3c(=O)n2C)cc1`, with -2.46%. `O=C(CN(c1ccc2c(c1)OCCO2)S(=O)(=O)c1ccccc1)Nc1ccc2c(c1)OCO2`: the growth rescue was 0.974%. Then `Cc1ccsc1/C=N/n1c(=S)[nH]nc(C)c1=O`, with -0.774%.

Take `COc1ccc(N)c(C)c1`: the growth rescue is -0.552%.

Take `COC(=O)C1=NNC2(c3ccc(C)cc3)C(=O)N(c3cccc(C)c3C)C(=O)C12` (stereo not given): the growth rescue is -0.596%.
